INHIBITION data for 31 compounds are collected here from ChEMBL document CHEMBL4513216, “Probing the Open Global Health Chemical Diversity Library for Multistage-Active Starting Points for Next-Generation Antimalarials” (ACS Infect Dis, 2020).

Out of some 69,000 compounds screened, about 8,600 (12%) showed an effect of 50% or more. Only a selection was taken, and strong results are over-represented in it overall.

This assay deals with Plasmodium berghei. Nature of the assay: Screen against P. berghei liver stage (PbLuc), transformed with Luciferase, at 10uM. It is filed as functional, HepG2. Conditions: tested at 10 uM.
`CC(C)c1nnc2n1CCN(C(=O)c1ccc(N(C)C)nn1)C2`: the INHIBITION was determined as 4.71%.

With `O=C(c1cc(Cl)c[nH]1)N(CCCO)Cc1cccnc1`, the INHIBITION was 39%. `CN(C)c1cccc(C2CCCN2Cc2nnnn2C2CC2)c1` (stereo unspecified): the INHIBITION was 26.6%. As for `O[C@@H]1CN(c2noc(C3CC3)n2)CC[C@H]1c1ccc2ccccc2c1`, the figure is 51.2%; as for `Cc1nc(CCN(C)C(=O)CCNC(=O)c2ccccc2F)no1`, 43.9%; as for `COc1cc(NC(=O)N(C)CCC2CC2)ncn1`, 4.82%.

In the case of `O=C(c1ccccn1)N1CCC(c2nc(O)cc(-c3ccncc3)n2)C1` (stereo unspecified), the INHIBITION was 19.6%. For `Cc1ccc(C(=O)N2CCC3(CC2)C(=O)NCCN3C)cc1O`, the INHIBITION was 4.64%. With `Cc1ccccc1-n1cc(CNC(=O)CC2C(=O)NCCN2C)cn1` (stereo unspecified), the INHIBITION came to 4.68%.

Turning to `CC(NC(=O)NCCCn1cncn1)c1ccc(C#N)cc1` (stereo unspecified), the INHIBITION worked out at 24.75%. Turning to `CC(C)n1nc(CNc2ncccn2)c2c1CN(C1CCOCC1)CC2`, the INHIBITION was determined as -18.2%. For the compound `OC(CNc1ccc(Cl)cn1)CN1CCOCC1` (stereo unspecified), the INHIBITION was found to be -58.5%. On to `CN1CCC(Cc2nc(-c3ccnn3C)n(Cc3ccccc3)n2)CC1`, for which the INHIBITION worked out at 64.6%. As for `Cc1ccc(N2CCCC3(COCCN(c4nccs4)C3)C2)nn1` (stereo unspecified), the figure is -8.19%; as for `Cc1ccc(CC(=O)N2CCOCC2c2ncon2)cc1` (stereo unspecified), 19.4%.

For `CCN(C(=O)CN1CCCN(c2nc(C)ns2)CC1)C1CC1`, the INHIBITION is 68.5%. On to `O=C(CCc1ccco1)N1CCc2[nH]nc(COc3ccccc3)c2C1`, for which the INHIBITION is on record as 32.7%. As for `Cc1ccsc1C(=O)N1CCCC(c2[nH]ncc2S(C)(=O)=O)C1` (stereo unspecified), the figure is 17.4%; as for `CC[C@@]1(O)CCN(C(=O)c2ccc(CN3CCCCCC3)cc2)C[C@H]1O`, 3.03%. As for `FC(F)(F)c1csc(N2CCN(Cc3ccccn3)CC2)n1`, the figure is 1.56%; as for `CCn1ccnc1CN1CCN(c2nc(C)cc(OC)n2)CC1`, 78.3%; as for `Cc1nc(Nc2cnccn2)cc(C2CN(C(C)C)C2)n1`, -21.4%.

Consider `c1ccc(-c2nc(CN3CCCC3Cn3cccn3)no2)cc1` (stereo unspecified), for which the INHIBITION is 44.3%. As for `CC1=Nc2c(c(O)nn2C(C)C)C(c2cnn(C)c2)S1` (stereo unspecified), the figure is 21.7%; as for `Cc1ccccc1OCC(O)CN1CCC(Cn2cccn2)CC1` (stereo unspecified), 17.5%; as for `Cc1cnn(CC2CCCCN2Cc2c(C)noc2C)c1` (stereo unspecified), 26.09%. For the compound `CCC(O)CN1CCN(C(=O)c2sccc2C(C)C)CC1` (stereo unspecified), the INHIBITION is listed as 23.4%.

Turning to `Cc1ccc2c(c1)C(=O)NCC1(CCN(C(=O)c3csc(C)c3)CC1)O2`, the INHIBITION stood at -28.6%. The figure for `CC(C)c1nn(C)c(N(C)C)c1CNCc1cccnc1` is -3.48%; for `COCCN(Cc1ccccn1)C(=O)Nc1cccnc1-n1cccn1` it is 9.4%. As for `CCOC(=O)N1CC(=O)N(Cc2ccc(OC)cc2)CC(O)C1` (stereo unspecified), the figure is 68.4%.
